Target: Neurogenic locus notch homolog protein 2 (Homo sapiens) (UniProt Q04721)
Experiment: Notch2 binders on small-molecule microarrays, primary screen, biochemical, small-molecule microarray, 635 nm fluorescence, stem cell growth factors (AID 1073)
Conditions: Notch2 binding, higher = more signal

Sequence of Neurogenic locus notch homolog protein 2 (Homo sapiens) (Q04721 whole entry, looked up): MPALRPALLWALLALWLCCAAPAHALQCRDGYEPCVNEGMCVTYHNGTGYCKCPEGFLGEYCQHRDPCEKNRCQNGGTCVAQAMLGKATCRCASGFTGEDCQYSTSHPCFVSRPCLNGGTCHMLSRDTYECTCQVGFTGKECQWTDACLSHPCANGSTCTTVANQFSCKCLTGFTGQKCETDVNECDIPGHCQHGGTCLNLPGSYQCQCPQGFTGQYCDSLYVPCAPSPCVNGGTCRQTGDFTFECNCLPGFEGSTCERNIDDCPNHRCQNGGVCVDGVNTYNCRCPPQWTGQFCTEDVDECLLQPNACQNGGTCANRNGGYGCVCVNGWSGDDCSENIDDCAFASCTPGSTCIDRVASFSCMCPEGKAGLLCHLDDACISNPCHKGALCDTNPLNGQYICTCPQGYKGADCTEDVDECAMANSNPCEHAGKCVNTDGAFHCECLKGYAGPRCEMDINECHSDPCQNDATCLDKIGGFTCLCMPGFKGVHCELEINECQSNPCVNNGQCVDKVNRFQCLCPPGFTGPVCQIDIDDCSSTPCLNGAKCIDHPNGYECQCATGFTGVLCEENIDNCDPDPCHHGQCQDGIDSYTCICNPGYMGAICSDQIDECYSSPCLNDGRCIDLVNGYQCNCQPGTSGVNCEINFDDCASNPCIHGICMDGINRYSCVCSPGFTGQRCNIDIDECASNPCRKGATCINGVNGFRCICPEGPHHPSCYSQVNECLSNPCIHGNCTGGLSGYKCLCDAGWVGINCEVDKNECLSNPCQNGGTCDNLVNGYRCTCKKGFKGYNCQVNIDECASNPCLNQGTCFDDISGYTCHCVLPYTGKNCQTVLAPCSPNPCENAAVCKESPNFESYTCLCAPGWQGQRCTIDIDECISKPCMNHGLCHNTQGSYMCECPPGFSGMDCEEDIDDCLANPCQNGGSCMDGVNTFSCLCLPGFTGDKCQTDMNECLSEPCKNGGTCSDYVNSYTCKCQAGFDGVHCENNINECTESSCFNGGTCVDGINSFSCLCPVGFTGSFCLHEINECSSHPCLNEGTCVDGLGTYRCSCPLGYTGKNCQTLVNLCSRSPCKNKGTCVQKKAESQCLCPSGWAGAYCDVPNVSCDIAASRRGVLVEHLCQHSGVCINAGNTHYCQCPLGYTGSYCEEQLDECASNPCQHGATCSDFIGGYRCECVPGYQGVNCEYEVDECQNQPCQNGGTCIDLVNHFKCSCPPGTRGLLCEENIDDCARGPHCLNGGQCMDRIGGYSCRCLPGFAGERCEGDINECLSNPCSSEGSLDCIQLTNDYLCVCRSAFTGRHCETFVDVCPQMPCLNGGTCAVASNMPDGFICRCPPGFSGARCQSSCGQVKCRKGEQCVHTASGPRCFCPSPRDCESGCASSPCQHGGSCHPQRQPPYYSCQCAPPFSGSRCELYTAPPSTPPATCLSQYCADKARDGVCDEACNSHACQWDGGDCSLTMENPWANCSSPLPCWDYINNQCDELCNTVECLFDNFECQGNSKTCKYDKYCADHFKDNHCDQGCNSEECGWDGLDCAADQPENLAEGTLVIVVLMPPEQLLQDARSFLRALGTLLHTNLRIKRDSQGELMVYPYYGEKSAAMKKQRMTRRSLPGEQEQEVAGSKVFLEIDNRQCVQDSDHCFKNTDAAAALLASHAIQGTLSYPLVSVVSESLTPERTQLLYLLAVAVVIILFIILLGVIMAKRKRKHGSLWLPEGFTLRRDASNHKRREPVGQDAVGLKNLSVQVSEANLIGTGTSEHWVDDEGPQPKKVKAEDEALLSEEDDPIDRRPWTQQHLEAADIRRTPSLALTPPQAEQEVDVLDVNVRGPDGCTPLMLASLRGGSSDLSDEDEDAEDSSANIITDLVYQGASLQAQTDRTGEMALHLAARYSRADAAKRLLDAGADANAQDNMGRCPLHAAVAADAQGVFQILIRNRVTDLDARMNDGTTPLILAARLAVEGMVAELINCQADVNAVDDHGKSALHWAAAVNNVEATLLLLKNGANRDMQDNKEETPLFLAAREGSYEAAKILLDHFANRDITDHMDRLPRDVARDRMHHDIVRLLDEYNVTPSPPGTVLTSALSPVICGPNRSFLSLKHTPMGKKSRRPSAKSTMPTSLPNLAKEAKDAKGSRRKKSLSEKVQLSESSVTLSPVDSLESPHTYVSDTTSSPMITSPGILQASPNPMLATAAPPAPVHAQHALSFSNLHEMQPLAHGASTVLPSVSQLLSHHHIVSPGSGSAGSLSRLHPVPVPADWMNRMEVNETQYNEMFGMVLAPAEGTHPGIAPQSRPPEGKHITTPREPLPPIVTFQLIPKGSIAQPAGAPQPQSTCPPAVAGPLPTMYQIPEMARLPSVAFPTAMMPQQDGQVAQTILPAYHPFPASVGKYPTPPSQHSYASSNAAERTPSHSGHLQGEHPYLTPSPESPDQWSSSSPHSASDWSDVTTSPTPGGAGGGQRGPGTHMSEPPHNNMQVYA

SMILES	composite z-score
CCCCC(=C=CC[C@@H](O)c1cccc(OCCO)c1)CCO	-0.277
O=C(NCC(F)(F)F)[C@@H]1c2ccccc2C(=O)N(CC23CC4CC(CC(C4)C2)C3)[C@H]1c1ccc(CO)cc1	0.958
C=CCC(OC(C)=O)[C@@H]1[C@@H](N(Cc2cccc3ccccc23)C(=O)c2ccc(C)cc2)c2cc(OCCCO)ccc2N1C(=O)c1ccc2ccccc2n1 (stereo partly drawn)	-0.327
CC#CCO[Si](C#CCCCCCC)(C(C)C)C(C)C	-1.9
CC(C)(C)OC(=O)CC[C@]1(C(N)=O)N=C(c2ccc(OCCCO)cc2)O[C@H]1c1ccccc1CN=[N+]=[N-]	1.53
COc1ccc(CCNC(=O)[C@@]2(C)c3ccccc3C(=O)N(Cc3cc(C(F)(F)F)cc(C(F)(F)F)c3)[C@H]2c2ccc(CO)cc2)cc1	-0.57
CN(C)CCCC[C@@H]1NC(=O)[C@@H]2C[C@H](C(=O)NCCCCCCNC(=O)CS)[C@H](c3cccc(OCCO)c3)N2C1=O	-0.453
COCCCNC(=O)[C@@H]1c2ccccc2C(=O)N(C2CCCCC2)[C@H]1c1ccc(CO)cc1	-1.03
COC(=O)C1=CC(CCCO)=CC(C2CC2)N(Cc2cccc(OC(F)(F)F)c2)C=C1C(=O)OC (stereo not drawn)	0.515
C=C(C(=O)CC[C@@H](OC(C)=O)c1cccc(OCCO)c1)C(C)C	-0.768
COc1ccc([Si](C)(C)[C@@H]2[C@@H](CC(=O)N(CCO)Cc3ccccc3)O[C@]3(C(=O)N(Cc4ccc(N5CCC5=O)cc4)c4ccccc43)[C@H]2C)cc1	0.0102
CC(C)CNC(=O)[C@@H]1c2ccccc2C(=O)N(CC23CC4CC(CC(C4)C2)C3)[C@H]1c1ccc(CO)cc1	0.632
COc1cc2c(cc1O)C(c1ccc(CN3CCCC3)cc1)N(Cc1ccc([N+](=O)[O-])o1)CC2 (stereo not drawn)	0.345
COC(=O)[C@]1(CO)N=C(c2ccc(OCCCO)cc2)O[C@@H]1c1ccccc1CN=[N+]=[N-]	-0.663
COCCOC(=O)N1C(=O)[C@@]2(c3ccccc31)[C@H](c1ccc(OCCO)cc1)N1[C@H](c3ccccc3)[C@H](c3ccccc3)OC(=O)[C@H]1[C@@H]2C(=O)N1CCN(c2ncccn2)CC1	1.47
COCCOC(=O)N1C(=O)[C@@]2(c3cc(C#Cc4ccc(OC)cc4)ccc31)[C@H](c1ccc(OCCO)cc1)N1[C@H](c3ccccc3)[C@H](c3ccccc3)OC(=O)[C@H]1[C@@H]2C(=O)N1CCCCCCC1	0.753
Cc1ccccc1C(O)C1C=CC2C(=O)N(c3ccccc3)C(=O)C2N1Nc1ccccc1F (stereo not drawn)	1.16
CO[C@H]1O[C@H](CO)[C@@H](OC(=O)Nc2ccc(C(F)(F)F)cc2)[C@H](OC(=O)Nc2ccccc2-c2ccccc2)[C@@H]1OC(=O)Nc1ccccc1-c1ccccc1	1.56
C=C(COC)C(=O)CC[C@@H](OC(C)=O)c1ccc(OCCO)cc1	0.297
CCC(CC)C(O)C1C=CC2C(=O)N(C)C(=O)C2N1N1CCCCC1 (stereo not drawn)	1.31
CCCC[C@@H]1C[C@H]1[C@@H](NC(=O)c1ccc(C(F)(F)F)cc1)c1ccc(C(=O)OC)cc1	0.587
C=CCN1C(=O)[C@]2(O[C@H](CCn3cc([C@H](O)c4ccccc4)nn3)[C@@H]([Si](C)(C)c3ccc(OC)cc3)[C@@H]2C)c2cc(N3C(=O)c4cccc5cccc3c45)ccc21	-0.0893
COc1ccc([Si](C)(C)[C@H]2[C@H](CCO)O[C@@]3(C(=O)N(Cc4ccccc4)c4ccc(N(C=O)c5ccccc5)cc43)[C@@H]2C)cc1	0.697
COCCOC(=O)N1C(=O)[C@@]2(c3cc(C#Cc4ccc(OC)cc4)ccc31)[C@H](C(=O)Nc1nc3ccccc3s1)[C@H]1C(=O)O[C@H](c3ccccc3)[C@H](c3ccccc3)N1[C@@H]2c1ccccc1OCCO	1.02
CN(C)C(=O)[C@]1(Cc2ccccc2)N=C(c2ccc(OCCCO)cc2)O[C@@H]1c1ccccc1	1.46
CCCCC(=C=CC[C@H](O)c1ccc(OCCO)cc1)C[C@H](O)c1ccccn1	0.356
Cc1ccc(S(=O)(=O)N2[C@@H](c3ccccc3)C(C(=O)O)=CC[C@H]2c2ccc(C#N)cc2)cc1	1.39

Target: Pro-neuregulin-1, membrane-bound isoform (Homo sapiens) (UniProt Q02297)
Experiment: NRG1 binders on small-molecule microarrays, primary screen, psychiatric disease protein project, biochemical, small-molecule microarray, fluorescence 635/667 (AID 1075);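 also: score combines 667 nm spot fluorescence with signal to noise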
Conditions: NRG1 binding, 635 nm fluorescence, higher = more signal

Sequence of Pro-neuregulin-1, membrane-bound isoform (Homo sapiens) (Q02297 whole entry, looked up, canonical isoform): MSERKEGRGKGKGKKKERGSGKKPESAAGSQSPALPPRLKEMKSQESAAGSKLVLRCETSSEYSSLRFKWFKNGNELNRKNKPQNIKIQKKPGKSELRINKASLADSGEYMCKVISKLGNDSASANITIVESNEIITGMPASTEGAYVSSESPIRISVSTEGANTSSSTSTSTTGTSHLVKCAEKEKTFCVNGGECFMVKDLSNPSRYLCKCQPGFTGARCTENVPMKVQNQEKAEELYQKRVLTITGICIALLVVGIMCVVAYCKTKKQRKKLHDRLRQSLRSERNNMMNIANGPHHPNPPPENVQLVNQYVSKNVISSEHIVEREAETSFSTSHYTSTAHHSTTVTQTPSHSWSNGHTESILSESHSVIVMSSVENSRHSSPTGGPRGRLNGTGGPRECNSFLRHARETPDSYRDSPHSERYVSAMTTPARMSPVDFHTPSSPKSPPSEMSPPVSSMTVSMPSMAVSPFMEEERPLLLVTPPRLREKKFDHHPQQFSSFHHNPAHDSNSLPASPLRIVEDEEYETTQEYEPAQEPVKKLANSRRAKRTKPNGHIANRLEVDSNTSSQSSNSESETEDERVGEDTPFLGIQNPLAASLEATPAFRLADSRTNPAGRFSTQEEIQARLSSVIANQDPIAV

SMILES	composite z-score
CC(C)C[C@@H]1NC(=O)[C@@]23C(=O)N[C@@H](Cc4ccccc4)C2[C@H](C)[C@@]2(C)O[C@H]2C3/C=C/C/C=C\CNC(=O)[C@@H](CC(C)C)NC1=O (stereo partly drawn)	0.345
C=CCC(OC(C)=O)[C@@H]1[C@@H](N(Cc2ccc(-c3cccc(C(F)(F)F)c3)o2)C(=O)c2cccc3ccccc23)c2cc(OCCCO)ccc2N1C(=O)c1ccc2ccccc2c1 (stereo partly drawn)	0.62
O=C1OCCC/C=C\[C@H]2OC34C=CCN(Cc5ccccc5)C(=O)[C@H]3N(CCCCCO)C(=O)[C@@H]4C12 (stereo partly drawn)	1.05
CCCC=C(CCC)[C@@H](NC(=O)c1ccccc1)c1ccc(C(=O)OC)cc1	-0.0843
COC(=O)[C@@]1(Cc2ccc(F)cc2)[C@H]2c3cc(C(=O)N4CCCC4)n(CCO)c3C[C@H]2CN1C(=O)c1ccccc1	1.06
COCCCNC(=O)[C@@]1(Sc2ccc(C)cc2)CC(=O)N(C2CCCCC2)[C@@H]1c1ccc(CO)cc1I	1.56
COc1ccc([Si](C)(C)[C@H]2[C@H](CCO)O[C@@]3(C(=O)N(Cc4ccc(N5CCOC5=O)cc4)c4ccccc43)[C@@H]2C)cc1	1.11
C=CCNC(=O)[C@@H]1[C@H]2C(=O)O[C@H](c3ccccc3)[C@H](c3ccccc3)N2[C@H](c2ccccc2OCCO)[C@@]12C(=O)N(C(=O)OCCOC)c1ccc(C#CCCO)cc12	1.2
COCCOC(=O)N1C(=O)[C@@]2(c3ccccc31)[C@H](C(=O)N1CCCCCCC1)[C@H]1C(=O)O[C@H](c3ccccc3)[C@H](c3ccccc3)N1[C@@H]2c1ccc(O)cc1	1.59
CCCCC(=C=CC[C@@H](O)c1cccc(OCCO)c1)CCO	-0.0951
O=C(NCC(F)(F)F)[C@@H]1c2ccccc2C(=O)N(CC23CC4CC(CC(C4)C2)C3)[C@H]1c1ccc(CO)cc1	0.553
C=CCC(OC(C)=O)[C@@H]1[C@@H](N(Cc2cccc3ccccc23)C(=O)c2ccc(C)cc2)c2cc(OCCCO)ccc2N1C(=O)c1ccc2ccccc2n1 (stereo partly drawn)	-0.157
CC#CCO[Si](C#CCCCCCC)(C(C)C)C(C)C	-0.353
CC(C)(C)OC(=O)CC[C@]1(C(N)=O)N=C(c2ccc(OCCCO)cc2)O[C@H]1c1ccccc1CN=[N+]=[N-]	2.66
COc1ccc(CCNC(=O)[C@@]2(C)c3ccccc3C(=O)N(Cc3cc(C(F)(F)F)cc(C(F)(F)F)c3)[C@H]2c2ccc(CO)cc2)cc1	1.73
CN(C)CCCC[C@@H]1NC(=O)[C@@H]2C[C@H](C(=O)NCCCCCCNC(=O)CS)[C@H](c3cccc(OCCO)c3)N2C1=O	0.67
COCCCNC(=O)[C@@H]1c2ccccc2C(=O)N(C2CCCCC2)[C@H]1c1ccc(CO)cc1	1.2
COC(=O)C1=CC(CCCO)=CC(C2CC2)N(Cc2cccc(OC(F)(F)F)c2)C=C1C(=O)OC (stereo not drawn)	1.14

SMILES	composite z-score
C=C(C(=O)CC[C@@H](OC(C)=O)c1cccc(OCCO)c1)C(C)C	1.92
COc1ccc([Si](C)(C)[C@@H]2[C@@H](CC(=O)N(CCO)Cc3ccccc3)O[C@]3(C(=O)N(Cc4ccc(N5CCC5=O)cc4)c4ccccc43)[C@H]2C)cc1	0.695
CC(C)CNC(=O)[C@@H]1c2ccccc2C(=O)N(CC23CC4CC(CC(C4)C2)C3)[C@H]1c1ccc(CO)cc1	0.792
COc1cc2c(cc1O)C(c1ccc(CN3CCCC3)cc1)N(Cc1ccc([N+](=O)[O-])o1)CC2 (stereo not drawn)	2.15
COC(=O)[C@]1(CO)N=C(c2ccc(OCCCO)cc2)O[C@@H]1c1ccccc1CN=[N+]=[N-]	-0.12
COCCOC(=O)N1C(=O)[C@@]2(c3ccccc31)[C@H](c1ccc(OCCO)cc1)N1[C@H](c3ccccc3)[C@H](c3ccccc3)OC(=O)[C@H]1[C@@H]2C(=O)N1CCN(c2ncccn2)CC1	1.33
COCCOC(=O)N1C(=O)[C@@]2(c3cc(C#Cc4ccc(OC)cc4)ccc31)[C@H](c1ccc(OCCO)cc1)N1[C@H](c3ccccc3)[C@H](c3ccccc3)OC(=O)[C@H]1[C@@H]2C(=O)N1CCCCCCC1	1.52
Cc1ccccc1C(O)C1C=CC2C(=O)N(c3ccccc3)C(=O)C2N1Nc1ccccc1F (stereo not drawn)	2.15
CO[C@H]1O[C@H](CO)[C@@H](OC(=O)Nc2ccc(C(F)(F)F)cc2)[C@H](OC(=O)Nc2ccccc2-c2ccccc2)[C@@H]1OC(=O)Nc1ccccc1-c1ccccc1	1.77
C=C(COC)C(=O)CC[C@@H](OC(C)=O)c1ccc(OCCO)cc1	-0.239
CCC(CC)C(O)C1C=CC2C(=O)N(C)C(=O)C2N1N1CCCCC1 (stereo not drawn)	1.83
CCCC[C@@H]1C[C@H]1[C@@H](NC(=O)c1ccc(C(F)(F)F)cc1)c1ccc(C(=O)OC)cc1	0.311
C=CCN1C(=O)[C@]2(O[C@H](CCn3cc([C@H](O)c4ccccc4)nn3)[C@@H]([Si](C)(C)c3ccc(OC)cc3)[C@@H]2C)c2cc(N3C(=O)c4cccc5cccc3c45)ccc21	1.07
COc1ccc([Si](C)(C)[C@H]2[C@H](CCO)O[C@@]3(C(=O)N(Cc4ccccc4)c4ccc(N(C=O)c5ccccc5)cc43)[C@@H]2C)cc1	0.929
COCCOC(=O)N1C(=O)[C@@]2(c3cc(C#Cc4ccc(OC)cc4)ccc31)[C@H](C(=O)Nc1nc3ccccc3s1)[C@H]1C(=O)O[C@H](c3ccccc3)[C@H](c3ccccc3)N1[C@@H]2c1ccccc1OCCO	0.176
CN(C)C(=O)[C@]1(Cc2ccccc2)N=C(c2ccc(OCCCO)cc2)O[C@@H]1c1ccccc1	1.78
CCCCC(=C=CC[C@H](O)c1ccc(OCCO)cc1)C[C@H](O)c1ccccn1	1.47
Cc1ccc(S(=O)(=O)N2[C@@H](c3ccccc3)C(C(=O)O)=CC[C@H]2c2ccc(C#N)cc2)cc1	1.72

From PubChem BioAssay
